Assay outcomes (PubChem)
A selection: hits, their analogues and other compounds. The true share with any hit is near 1.9%.
Ba/F3 V617F tox = loss of viability in JAK2V617F-driven Ba/F3 cells | hit rate 1.1% among 220,000 | inhibition, % at 5.6 µM | Ba/F3 EpoR-JAK2V617F viability, ATP luminescence;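 active = inhibition above the campaign mean plus 3 SD over all tested compounds, cut at about 24% in these data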;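 also: cytokine-independent growth of Ba/F3 cells driven by EpoR plus mutant JAK2; 0% = DMSO-treated cells and 100% = JAK inhibitor I control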
APP 5UTR inh = APP translation inhibition | SH-SY5Y APP 5'UTR-luciferase reporter, luminescence | hit rate 0.82% among 190,000 | inhibition, % at 2 µM;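 active = inhibition above a set limit, derived from the sample mean plus 3 SD, cut at about 45% in these data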
IEC-6 cytotox = counter-screen for KLF5 inhibitors: cytotoxicity in IEC-6 cells; IEC-6 cytotoxicity, luminescence viability; inhibition, % at 5 µM; hit rate 0.78% among 290,000; AID 1825; in the data active = inhibition above about 22%;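 also: 0% = plate median of test compound wells and 100% = cytotoxic reference compound wells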
KLF5 inh = kruppel-like factor 5 inhibition; DLD-1 KLF5 promoter-luciferase reporter, luminescence; inhibition, % at 5 µM; hit rate 0.23% among 290,000; AID 1700;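 active = inhibition above a per-plate limit of that plate's mean compound inhibition plus 3 SD, cut at about 60% in these data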;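 also: 0% = DMSO wells and 100% = LY294002 at 200 µM; higher means less KLF5 promoter-driven luciferase light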
BaF3 tox = counter-screen for JAK2V617F inhibitors: parental Ba/F3 viability inhibitors | CellTiter-Glo ATP luminescence | inhibition, % at 5.6 µM | hit rate 1.1% among 220,000;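 active = inhibition above a per-campaign cutoff, the mean inhibition of all tested compounds plus 3 SD, cut at about 27% in these data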;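 also: 0% = DMSO wells and 100% = JAK Inhibitor I control wells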
* marks the source's active call; other numbers are inactive results; / = no result given.

SMILES | Ba/F3 V617F tox | APP 5UTR inh | IEC-6 cytotox | KLF5 inh | BaF3 tox
CCN(CC)Cc1c[nH]c2ccccc12 | 2 | -13 | 8 | 5 | 3
COC(=O)N(c1ccccc1)P(=O)(Oc1ccccc1)Oc1ccccc1 | / | / | -6 | -10 | /
Cc1nc2ccc(Cl)cc2c(=O)n1-c1ccc([N+](=O)[O-])cc1 | / | / | 4 | -37 | /
O=C(O)c1cccc2c1NC(C(=O)O)C1CC(Sc3ccccc3[N+](=O)[O-])C(Cl)C21 (centres undefined) | -3 | -14 | -25 | 1 | 3
c1ccc2c(CN3CCCCCCC3)c[nH]c2c1 | 49* | 0 | -3 | -5 | 38*
CP(C)(=O)CCC(=O)O | 11 | -2 | -7 | 8 | 36*
O=C(c1ccc(Cl)cc1)C1CCCN(Cc2cccc3cccnc23)C1 (centres undefined) | -4 | 9 | 9 | -40 | -3
N#CCCn1cc(C(=O)Nc2ccc([N+](=O)[O-])cc2)c(-c2ccc3c(c2)OCCO3)n1 | -2 | 17 | 3 | -21 | 6
CN(C)c1ccc(/C=C/C=C/c2sc3ccccc3[n+]2C)cc1 | 99* | / | 18 | 5 | 79*
CC(C)Cc1[nH]c(=O)c(C#N)c2c1CCC2 | -4 | 11 | -9 | -24 | 1
CCOc1ccc(-c2cc(C)[n+](CCO)c(-c3ccc(OCC)cc3)c2)cc1 | 57* | -5 | -1 | -16 | 72*
Cn1c(O)c(C=NCCCCCCCCCCC(=O)O)c(=O)n(C)c1=O | -3 | / | -2 | -22 | -3
CC[n+]1c(/C=C/N(C)c2ccccc2)sc2ccc(Cl)cc21 | 80* | 13 | 16 | -7 | 72*
NC(=S)c1cn(C2OC(CO)C(O)C2O)c2ncnc(N)c12 (centres undefined) | 99* | / | 100* | 110* | 104*
CN1CC=C(c2c[nH]c3ccccc23)CC1 | 29* | -1 | -1 | 15 | 61*
CCCCC/C(=N\O)c1c[nH]c2ccccc12 | -1 | -11 | 1 | 1 | 4
C1=C(c2c[nH]c3ccccc23)CCN(Cc2ccccc2)C1 | 97* | -18 | 7 | 7 | 76*
Cc1cc(C)[n+](C2C3CC4CC(C3)CC2C4)o1 (centres undefined) | 68* | 0 | -3 | 23 | 66*
Cc1c(C(=O)N2CCC3(CC2)OCCO3)sc2ncnc(N(C)c3ccccc3)c12 | -1 | -18 | -1 | -29 | 3
O=C(COc1ccc(Cl)cc1)NCCc1cnc[nH]1 | / | / | 1 | -31 | /
CC(=O)c1cn(Cc2ccccc2C#N)c2ccccc12 | 46* | -4 | 16 | -11 | 67*
N=c1c2c(n(Cc3ccc(Cl)cc3Cl)c3c1CCC3)CCCC2 | 92* | 2 | 14 | 13 | 70*
FCCN(CCF)c1cccc(Cl)c1 | -1 | / | -5 | -8 | -1
COc1ccc(-c2cc(C(=O)N3CCC4(CC3)OCCO4)c3ccccc3n2)cc1 | / | / | 6 | -85 | /
Cc1ccsc1C(=O)C1CCCN(Cc2cc3ccccc3o2)C1 (centres undefined) | -1 | -14 | -3 | 14 | 5
SMILES | Ba/F3 V617F tox | APP 5UTR inh | IEC-6 cytotox | KLF5 inh | BaF3 tox
CC(C(=O)c1c[nH]c2ccccc12)N1CCc2ccccc2C1 (centres undefined) | 26* | -4 | 2 | -4 | 43*
C=C(C=O)CC1CC(O)[C@]2(C)OC3CC4OC5C[C@]6(C)O[C@]7(C)CCC8OC9C[C@]%10(C)OC%11C(C)=CC(=O)OC%11CC%10OC9C[C@@H](C)C8OC7CC6O[C@]5(C)CC5OC5C4OC3CC2O1 (some centres undefined) | 97* | 96* | 11 | -10 | 97*
O=[N+]([O-])c1ccc(CN2CC=C(c3ccccc3)CC2)cc1 | / | / | 2 | 17 | /
Cc1nn(Cc2ccccc2Cl)c(C)c1C(=O)OCC(=O)NC1CCS(=O)(=O)C1 (centres undefined) | 0 | 7 | -1 | -1 | 4
CCC1(OC(=O)CN)C(=O)OCc2c1cc1n(c2=O)Cc2cc3ccccc3nc2-1 (centres undefined) | 99* | / | 96* | 104* | 96*
CCC[N+]12CCC(CC1)C(=C(c1ccccc1)c1ccccc1)C2 | 18 | 18 | -6 | -7 | 36*
C=C(CO)CC1CC(O)[C@]2(C)OC3CC4OC5C[C@]6(C)O[C@]7(C)CCC8OC9C[C@]%10(C)OC%11C(C)=CC(=O)OC%11CC%10OC9C[C@@H](C)C8OC7CC6O[C@]5(C)C/C=C\C4OC3CC2O1 (some centres undefined) | 0 | 2 | 1 | 10 | 6
CC(=O)OC(C)(C)/C=C/C(=O)[C@](C)(O)[C@H]1[C@H](O)C[C@@]2(C)[C@@H]3CC=C4[C@H](C[C@H](O)C(=O)C4(C)C)[C@]3(C)C(=O)C[C@]12C | 101* | 90* | 98* | 83* | 88*
